# Source: PubChem BioAssay
# Where “and” joins values, the source holds several entries; their conditions need not be identical. Identical values can stand only once. Results filed as inconclusive are left out. For some of these results: Measured potencies and affinities stand elsewhere. Calls of active or inactive are those of the source. Unless noted, no stated cut-off is given here; in the data, active means parasite load remaining mostly below about 12% (no sharp cut-off); inactive means mostly above about 10%.
# What was measured:
# [1] = target: ATP-dependent translocase ABCB1 (Homo sapiens) (UniProt P08183); experiment: P-glycoprotein substrate transport blockade – cell-based (AID 377; in the data active means fluorescence slope change above about 50%); details: MDR1-expressing cells, fluorescent substrate accumulation slope; stronger effect = higher value; concentration not given here
# Chain of ATP-dependent translocase ABCB1 (Homo sapiens) (P08183 whole entry, looked up): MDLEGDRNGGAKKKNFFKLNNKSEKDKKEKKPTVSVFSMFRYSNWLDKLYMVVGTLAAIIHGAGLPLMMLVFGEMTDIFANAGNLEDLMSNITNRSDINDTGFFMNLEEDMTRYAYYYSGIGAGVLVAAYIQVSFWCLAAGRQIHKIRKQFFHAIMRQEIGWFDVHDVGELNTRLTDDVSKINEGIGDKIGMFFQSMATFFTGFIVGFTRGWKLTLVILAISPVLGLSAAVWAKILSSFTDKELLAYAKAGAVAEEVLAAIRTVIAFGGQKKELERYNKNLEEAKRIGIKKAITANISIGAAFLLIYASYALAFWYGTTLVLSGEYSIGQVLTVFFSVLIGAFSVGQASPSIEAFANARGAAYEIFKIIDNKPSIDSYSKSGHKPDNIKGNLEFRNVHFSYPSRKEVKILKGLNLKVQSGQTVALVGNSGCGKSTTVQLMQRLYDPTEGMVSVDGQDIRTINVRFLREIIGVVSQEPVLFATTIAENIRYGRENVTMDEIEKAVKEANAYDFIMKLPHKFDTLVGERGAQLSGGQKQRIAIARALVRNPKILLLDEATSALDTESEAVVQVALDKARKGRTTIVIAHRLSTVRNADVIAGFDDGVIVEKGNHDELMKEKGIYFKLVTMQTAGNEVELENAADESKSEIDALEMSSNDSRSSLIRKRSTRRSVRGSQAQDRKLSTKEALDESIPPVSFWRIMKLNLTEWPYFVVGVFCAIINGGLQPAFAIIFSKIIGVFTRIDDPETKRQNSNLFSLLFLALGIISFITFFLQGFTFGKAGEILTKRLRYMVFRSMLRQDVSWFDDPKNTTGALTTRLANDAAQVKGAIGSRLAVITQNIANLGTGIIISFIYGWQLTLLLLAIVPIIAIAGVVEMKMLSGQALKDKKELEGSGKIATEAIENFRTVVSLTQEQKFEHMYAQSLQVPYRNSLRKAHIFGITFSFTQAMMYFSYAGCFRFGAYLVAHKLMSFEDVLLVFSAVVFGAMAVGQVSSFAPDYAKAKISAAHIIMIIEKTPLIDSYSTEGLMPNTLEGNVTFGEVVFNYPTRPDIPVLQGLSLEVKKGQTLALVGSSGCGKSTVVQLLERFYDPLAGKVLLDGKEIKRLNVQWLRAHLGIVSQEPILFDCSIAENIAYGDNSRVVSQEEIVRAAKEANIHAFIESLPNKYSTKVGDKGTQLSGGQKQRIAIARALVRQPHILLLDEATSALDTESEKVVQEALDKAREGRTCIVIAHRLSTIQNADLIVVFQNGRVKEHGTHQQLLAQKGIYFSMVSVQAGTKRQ
# [2] = antimalarial activity against Dd2 strain (AID 2302;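 active means growth inhibition above 50% at the single 2 µM test dose, taken to imply half-maximal potency below 2 µM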;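 further: 0% = DMSO untreated growth and 100% = chloroquine plus artemisinin killed control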); details: P. falciparum Dd2 in RBCs, LDH growth readout, 72 h; at 2 µM; stronger effect = higher value
# [3] = human hepatoma cell viability loss – ATP luminescence, cytotoxicity control for P. falciparum antimalarial project, primary screen (AID 2303;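 active means inhibition above 50%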;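 further: 0% = DMSO wells and 100% = digitonin-killed cells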); details: HepG2 viability, 24-48 h, at 10 µM, stronger effect = higher value
# [4] = target: L-lactate dehydrogenase (Plasmodium falciparum (isolate CDC / Honduras)) (UniProt Q27743); experiment: PfLDH activity inhibition – cell lysate, 3D7 strain, counter-screen for P. falciparum growth inhibition project (AID 2304; call rule not given here;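 further: 0% = vehicle and 100% = reference inhibitor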); details: P. falciparum 3D7 crude extract, LDH APAD/NBT absorbance; at 2 µM; stronger effect = higher value
# Chain of L-lactate dehydrogenase (Plasmodium falciparum (isolate CDC / Honduras)) (Q27743 whole entry, looked up): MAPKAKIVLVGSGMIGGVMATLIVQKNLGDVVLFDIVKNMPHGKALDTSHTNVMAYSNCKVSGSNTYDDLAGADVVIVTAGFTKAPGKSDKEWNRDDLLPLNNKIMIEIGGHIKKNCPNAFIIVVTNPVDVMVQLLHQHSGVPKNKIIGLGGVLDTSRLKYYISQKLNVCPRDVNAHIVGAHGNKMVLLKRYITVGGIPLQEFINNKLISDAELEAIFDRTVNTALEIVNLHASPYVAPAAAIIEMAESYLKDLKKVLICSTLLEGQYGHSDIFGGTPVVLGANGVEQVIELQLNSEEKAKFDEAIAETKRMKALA
# [5] = inhibition of 3D7 malaria parasite growth – strain 3D7 (AID 2306; call rule not given here;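 further: 0% = DMSO wells and 100% = chloroquine plus artemisinin control wells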); details: P. falciparum 3D7 erythrocytic growth, LDH absorbance, 72 h; at 2 µM; stronger effect = higher value
# [6] = compounds altering viability of human ES cells (AID 493140; call rule not given here;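 further: cells exposed to compounds for four days before counting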); details: human embryonic stem cell survival screen; stronger effect = higher value
# [7] = EMT-state selective cytotoxicity in co-culture – imaging, PC-3E GFP, TEM4-18 mCherry, primary screen (AID 1345086;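 active means compounds killing one labelled cell type while sparing the other, by normalised counts and ratio limits, not self-fluorescent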;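 on all read-outs here: cells exposed to compound for 72 h before imaging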;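 on red/green cell ratio (normalised): normalised mesenchymal count divided by normalised epithelial count so high means epithelial killing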); details: PC-3E GFP / TEM4-18 mCherry co-culture, imaging cell counts, at 1 µM; for red/green cell ratio (normalised): actives lie on both sides, counts scaled to control wells, 1 = unselective
# [8] = MELAS cybrid and Rieske KO viability enhancers – cell-based, MELAS cybrids, Rieske KO mouse fibroblasts, CellTiter-Glo, primary screen (AID 1508586;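 active means mean z-score across replicates of 1.96 or higher in either the MELAS or the Rieske mutant cell line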;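 further: z relative to plate mean and SD of compound and empty wells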); details: low glucose
# [9] = target: NAD(+) hydrolase SARM1 (Homo sapiens) (UniProt Q6SZW1); experiment: blocking NAD cleavage by SARM1 SAM-TIR – cell lysate, NAD-Glo luminescence (AID 1508614;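 active means compound whose remaining NAD level is above about 45 nM, limit read from the data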); details: SAM-TIR HEK293T lysate NADase, at 1 µM, stronger effect = higher value
# Chain of NAD(+) hydrolase SARM1 (Homo sapiens) (Q6SZW1 whole entry, looked up, the tested form may be a part): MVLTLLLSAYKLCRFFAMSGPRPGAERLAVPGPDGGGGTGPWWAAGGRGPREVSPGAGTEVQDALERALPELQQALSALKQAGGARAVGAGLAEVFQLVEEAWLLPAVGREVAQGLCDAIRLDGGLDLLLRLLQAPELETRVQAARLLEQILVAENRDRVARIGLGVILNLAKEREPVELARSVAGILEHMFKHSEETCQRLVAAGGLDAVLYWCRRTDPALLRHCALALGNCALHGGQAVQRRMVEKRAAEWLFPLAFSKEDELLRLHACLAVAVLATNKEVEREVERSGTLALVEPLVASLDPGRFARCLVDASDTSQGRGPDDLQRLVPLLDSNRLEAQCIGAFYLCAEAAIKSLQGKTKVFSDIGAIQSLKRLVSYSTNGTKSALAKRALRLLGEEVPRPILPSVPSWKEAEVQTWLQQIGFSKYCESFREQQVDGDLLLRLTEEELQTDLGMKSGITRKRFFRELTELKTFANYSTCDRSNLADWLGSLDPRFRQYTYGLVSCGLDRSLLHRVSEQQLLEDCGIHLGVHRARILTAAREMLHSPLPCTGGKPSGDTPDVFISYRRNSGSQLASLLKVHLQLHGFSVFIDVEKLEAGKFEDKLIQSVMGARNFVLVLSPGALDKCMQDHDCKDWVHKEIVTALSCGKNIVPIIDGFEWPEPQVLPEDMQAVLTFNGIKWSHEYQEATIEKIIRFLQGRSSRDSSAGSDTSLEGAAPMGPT
# [10] = target: Mitogen-activated protein kinase 7 (Homo sapiens) (UniProt Q13164); experiment: Gal4-ERK5 driven luciferase induction – cell-based, HTS, primary screen (AID 1508626;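 active means luciferase signal above three times the same-plate solvent-only control wells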;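 further: luciferase driven by Gal4-ERK5 fusion binding five Gal4 sites before minimal TATA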); details: HeLa Gal4-ERK5 transactivation, 18 h, at 5 µM, stronger effect = higher value
# Chain of Mitogen-activated protein kinase 7 (Homo sapiens) (Q13164 whole entry, looked up, the tested form may be a part): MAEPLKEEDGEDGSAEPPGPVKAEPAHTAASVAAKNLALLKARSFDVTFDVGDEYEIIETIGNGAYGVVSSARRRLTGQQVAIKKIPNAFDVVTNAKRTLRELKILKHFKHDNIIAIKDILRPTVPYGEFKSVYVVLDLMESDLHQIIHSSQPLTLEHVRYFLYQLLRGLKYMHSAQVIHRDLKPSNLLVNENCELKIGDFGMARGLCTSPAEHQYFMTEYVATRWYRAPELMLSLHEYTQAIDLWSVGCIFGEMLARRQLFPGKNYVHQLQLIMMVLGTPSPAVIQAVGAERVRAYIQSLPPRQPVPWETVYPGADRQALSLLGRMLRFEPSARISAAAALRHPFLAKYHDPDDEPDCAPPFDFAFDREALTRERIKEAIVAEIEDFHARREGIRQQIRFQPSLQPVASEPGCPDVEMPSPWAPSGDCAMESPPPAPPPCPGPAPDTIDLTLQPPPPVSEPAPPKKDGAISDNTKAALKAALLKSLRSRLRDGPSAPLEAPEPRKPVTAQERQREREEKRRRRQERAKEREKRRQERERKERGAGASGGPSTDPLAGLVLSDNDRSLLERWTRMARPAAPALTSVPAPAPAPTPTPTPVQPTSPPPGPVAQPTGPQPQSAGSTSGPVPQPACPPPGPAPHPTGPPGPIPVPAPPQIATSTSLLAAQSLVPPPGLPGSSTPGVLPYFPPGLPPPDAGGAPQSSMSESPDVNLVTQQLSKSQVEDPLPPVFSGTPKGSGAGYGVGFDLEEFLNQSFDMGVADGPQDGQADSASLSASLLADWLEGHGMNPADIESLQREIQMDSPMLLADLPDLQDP
# [11] = galactose survival enhancers in mitochondrial complex I cybrids – cell-based, galactose medium, ATP luminescence, primary screen (AID 1645843;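 active means z-score of at least 1.8 in each of two replicates, scored against plate mean and spread of sample wells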;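 further: positive z means more ATP and so rescue of galactose-driven cybrid death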); details: complex I mutant cybrid cells, 72 h, stronger effect = higher value
# [12] = P. berghei load reduction in hepatocytes – cell-based, HepG2, luciferase luminescence, HepG2 viability, primary screen (AID 624349);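 further: 100% = mean of DMSO negative control wells on the same plate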; details: P. berghei liver stage in HepG2, luciferase luminescence, concentration not given here; parasite load remaining: stronger effect = lower value; viability: measured here: HepG2 viability without parasites
# [13] = viability loss with induced miR-34 in A549 – imaging, A549 dox-inducible miR-34, nuclei and caspase counts, primary screen (AID 1347080;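 active means compounds whose cell count with miR-34 switched on is under 0.7 times the count with it off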); details: A549 miR-34 inducible, Hoechst nuclei count, 48 h
# [14] = blockers of polyQ-driven CASP3 activation – cell-based (AID 1583); details: polyglutamine-induced caspase-3 activation, cell assay; stronger effect = higher value;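 tested at 10 µM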
# [15] = yeast 75Q aggregation reduction – 75Q-TubU reporter (AID 1593); details: Yeast 75Q polyglutamine aggregation reporter
# [16] = restoration of touch response, mutant HTT neurons – whole organism, C. elegans mechanosensory neurons, N-terminal huntingtin (AID 1599); details: C. elegans polyQ-huntingtin mechanosensory neurons, stronger effect = higher value
# [17] = blockers of cytochrome c efflux from mitochondria – biochemical, purified mitochondria (AID 1603); details: stronger effect = lower value;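 further: mouse liver mitochondria challenged with calcium chloride; signal normalized to the plate average as 100%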
# [18] = polyglutamine aggregate formation blockers (AID 1604); details: polyglutamine-induced protein aggregation inhibition assay; stronger effect = higher value; tested at 2.5 µM
# [19] = glutamate transport activators, MN-1 cells, MN-1 cell line (AID 1612); details: MN-1 motor neuron cells, stronger effect = higher value;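 further: tested at 1 µM final; 0% = mean of DMSO vehicle wells on each plate; positive means more glutamate uptake than control and negative means less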
# [20] = GFP-Q80 aggregate reduction, neuronal-like cells, cell-based, NGF-treated PC12, GFPQ80 (AID 1614); details: PC12 NGF-treated GFP-polyQ80 inclusion reduction;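 further: lower means fewer inclusions and 0 means no inclusions at all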
# [21] = 75Q-TubH aggregate inhibition, S. cerevisiae, yeast (AID 1616); details: S. cerevisiae 75Q-TubH polyglutamine aggregation suppression; stronger effect = higher value
# [22] = blockers of cellular phospholipid synthesis – cell-based, LOPAC library, screen 4, primary screen (AID 1347384; call rule not given here); details: animal cells, phospholipid biosynthesis inhibition screen; at 10 µM
# [23] = measured here: epithelial PC-3E GFP cell survival
# [24] = measured here: mesenchymal TEM4-18 mCherry cell survival
# [25] = stronger effect = lower value, cell number ratio, induced over uninduced
# [26] = measured here: relative caspase fold change +Dox/-Dox
# [27] = measured here: total cells with miR-34 induction, stronger effect = lower value
# [28] = measured here: total cells without miR-34 induction
smiles,measurement,setting,value
CN(Cc1cnc2nc(N)nc(N)c2n1)c1ccc(C(=O)NC(CCC(=O)O)C(=O)O)cc1 (centres undefined),fluorescence slope change,[1],-5.4% (inactive)
same,growth inhibition,[2],66% (active)
same,inhibition,[3],65% (active)
same,inhibition,[4],-1% (inactive)
same,growth inhibition,[5],91% (active)
same,survival,[6],10.7 (inactive)
same,red/green cell ratio (normalised),[7],0.89 (inactive)
same,normalised cell number,[7]; [23],1.15
same,normalised cell number,[7]; [24],1.02
same,z-score,"[8]; MELAS cybrid survival, CellTiter-Glo 48 h, stronger effect = higher value",-0.53 (inactive) and 1.15 (inactive)
same,z-score,"[8]; Rieske KO mouse fibroblast survival, CellTiter-Glo 72 h",0.183 and -0.283
same,remaining NAD,[9],10 nM (inactive)
same,luciferase signal,[10],32 AU (inactive)
same,z-score,[11],-1.2 (inactive)
CCCC[C@@H](CC)COC(=O)c1ccccc1O,parasite load remaining,[12],49.2% (inactive)
same,viability,[12],118%
same,red/green cell ratio (normalised),[7],0.88 (inactive)
same,normalised cell number,[7]; [23],1.19
same,normalised cell number,[7]; [24],1.04
same,fold change,[13]; [25],0.858 (inactive)
same,fold change,[13]; [26],1.6
same,cell count,[13]; [27],11400
same,cell count,[13]; [28],13300
CC(=O)O[C@]1(C(C)=O)CCC2C3C=C(C)C4=CC(=O)CCC4(C)C3CCC21C (some centres undefined),parasite load remaining,[12],94.3% (inactive) and 19.1% (inactive)
same,viability,[12],74.8% and 83.8%
same,red/green cell ratio (normalised),[7],0.94 (inactive)
same,normalised cell number,[7]; [23],1.18
same,normalised cell number,[7]; [24],1.11
same,fold change,[13]; [25],0.897 (inactive)
same,fold change,[13]; [26],2.81
same,cell count,[13]; [27],9250
same,cell count,[13]; [28],10300
C[C@H]1O[C@@H](O[C@H]2[C@@H](O)C[C@H](O[C@H]3[C@@H](O)C[C@H](O[C@H]4CC[C@]5(C)C6CC[C@]7(C)[C@@H](C8=CC(=O)OC8)CC[C@]7(O)C6CC[C@@H]5C4)O[C@@H]3C)O[C@@H]2C)C[C@H](O)[C@@H]1O (some centres undefined),parasite load remaining,[12],0.925% (inactive) and 0.995% (inactive)
same,viability,[12],37.2% and 52.3%
same,red/green cell ratio (normalised),[7],0.46 (inactive)
same,normalised cell number,[7]; [23],0.15
same,normalised cell number,[7]; [24],0.07
same,fold change,[13]; [25],0.424 (active)
same,fold change,[13]; [26],1.53
same,cell count,[13]; [27],190
same,cell count,[13]; [28],450
C[C@H]1CC2C([C@@H](O)C[C@@]3(C)C2CC[C@]3(O)C(=O)COC(=O)CCC(=O)O)[C@@]2(C)C=CC(=O)C=C12 (some centres undefined),parasite load remaining,[12],83.5% (inactive)
same,viability,[12],148%
same,red/green cell ratio (normalised),[7],0.8 (inactive)
same,normalised cell number,[7]; [23],1.3
same,normalised cell number,[7]; [24],1.04
same,fold change,[13]; [25],0.962 (inactive)
same,fold change,[13]; [26],2.48
same,cell count,[13]; [27],7610
same,cell count,[13]; [28],7910
CC1OC1P(=O)(O)O (centres undefined),inhibition,[14],-3.29%
same,score,[15],1.42
same,rescue above control,[16],16.3
same,cytochrome c release ratio,[17],6.79
same,inhibition of aggregation,[18],83.9%
same,glutamate uptake change,[19],-1.38%
same,inclusion score,[20],2
same,aggregation suppression score,[21],1.43
same,parasite load remaining,[12],59.9% (inactive) and 33.6% (inactive)
same,viability,[12],74.5% and 90.1%
same,red/green cell ratio (normalised),[7],1.09 (inactive)
same,normalised cell number,[7]; [23],1.06
same,normalised cell number,[7]; [24],1.16
same,outcome,[22],inactive
